This is a sample that favours compounds with a hit; in the whole collection about 21% have one here.
DT40 TDP1 no CPT – qHTS for Inhibitors of human tyrosyl-DNA phosphodiesterase 1 (TDP1): qHTS in cells in absence of CPT. AID 686978, 2013. actives 15% (n = 420,000). DT40 Tdp1-/- hTDP1 cells, no CPT, ATP luminescence, 48 h. Potency, µM (doses to about 46.2 µM), inactives show at the top dose activity change, negative = growth inhibition, actives largely listed as inhibitors; note: potency is the fitted concentration of half-maximal effect; % is set by controls: 0 for no effect and ±100 for the full control effect; nearly all actives have a fitted effect of over 55% in size
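Compound effects on proliferation are scored in DT40 Tdp1-/-;hTDP1 cells in the absence of CPT. ATP levels (CellTiter-Glo luminescence) are recorded after a ≥48 hr, 37 °C incubation.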
D3 antag – antagonists of human D3 dopamine receptor; P35462; D3R cells, DiscoveRx beta-arrestin luminescence, antagonist mode; active compounds read low; max response, negative = inhibition, %; actives 2.5% (n = 360,000); AID 652054; in the data active = max response below about -50%; inconclusive = no clear call, values can overlap the other calls; note: % is set by controls: 0 for no effect and ±100 for the full control effect
Target sequence (P35462 whole entry, looked up): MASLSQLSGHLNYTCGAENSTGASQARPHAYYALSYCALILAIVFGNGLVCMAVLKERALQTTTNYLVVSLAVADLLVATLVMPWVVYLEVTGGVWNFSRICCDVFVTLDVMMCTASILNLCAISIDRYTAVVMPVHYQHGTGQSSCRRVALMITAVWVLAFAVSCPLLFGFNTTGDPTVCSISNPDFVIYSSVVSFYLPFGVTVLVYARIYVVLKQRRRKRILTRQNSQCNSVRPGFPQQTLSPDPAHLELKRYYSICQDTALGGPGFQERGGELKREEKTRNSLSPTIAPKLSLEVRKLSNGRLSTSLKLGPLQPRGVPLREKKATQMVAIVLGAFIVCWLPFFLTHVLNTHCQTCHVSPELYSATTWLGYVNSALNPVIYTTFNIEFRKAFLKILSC
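Cells expressing the human receptor were seeded at 1500 cells/well, incubated overnight at 37 degrees C in 5% CO2, then exposed to library compounds with dopamine controls for 90 minutes at 37 degrees C before luminescent detection.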
DRD3 agonist – activates the human D3 dopamine receptor | AID 652048 | max activation, % | actives 0.58% (n = 410,000) | D3R DiscoveRx beta-arrestin cells, luminescence, 90 min | P35462; in the data active = max activation above about 30%; note: 0% is about no effect
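Agonist mode: compounds and dopamine controls were applied to plated cells for 90 min at 37 degrees C after an overnight attachment at 1500 cells/well. Luminescent read-out followed 30 - 60 minutes at room temperature with DiscoveRx detection reagent.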
DT40 TDP1 CPT – growth inhibition of DT40 Tdp1-/-;hTDP1 cells with camptothecin (screen for TDP1 inhibitors); chicken DT40 Tdp1-/-;hTDP1 cells + 20 nM CPT, ATP luminescence, 48 h; Potency, µM (titrated, usually from 46.2 µM), inactives show at the highest dose activity change, negative = growth inhibition, actives largely listed as inhibitors; actives 12% (n = 420,000); AID 686979; note: potency is the fitted concentration of half-maximal effect; % is set by controls: 0 for no effect and ±100 for the full control effect; nearly all actives have a fitted effect of over 55% in size
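Cell growth measured by CellTiter-Glo luminescence after a minimum 48 h, 37 C compound exposure with 20 nM CPT in Tdp1-knockout DT40 cells stably expressing hTDP1, seeded 400/well; qHTS titration format.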
IL-1B inflam inh – inhibitors of inflammasome signaling (IL-1 beta secretion); AID 743279; actives 4.7% (n = 360,000); activity change, % at 57.5 µM; THP-1 LPS/ATP IL-1B secretion, AlphaLISA, 16 h; active compounds read low; in the data active = activity change below about -50%; inconclusive = mostly about -30% to -49%; note: % is set by controls: 0 for no effect and ±100 for the full control effect
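THP-1 cells pretreated 1 hr with compounds (up to 57.5 uM final), then stimulated with LPS (250 ng/mL final) plus ATP (1.25 mM final); secreted IL-1B measured by AlphaLISA after 16 hr, decreased signal indicating inhibition.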
ClpP mod – qHTS Assay for Activators of ClpP. ATP-dependent Clp protease proteolytic subunit (Bacillus subtilis (strain 168)), P80244. purified B. subtilis ClpP, FRET peptide cleavage, 20 min. Potency, µM (doses to about 57.5 µM), for inactives: at the top dose activity change, negative = active. actives 1.9% (n = 340,000); active = well fitted falling curve with a large enough effect; inconclusive = small, poorly fitted or top-dose-only effect; inactive = no such curve, though single readings can be large or run the other way; note: potency is the fitted concentration of half-maximal effect; the source files actives as falling curves though it sought activators and does not explain the sign; nearly all actives have a fitted effect of over 65% in size
Target sequence (P80244 whole entry, looked up): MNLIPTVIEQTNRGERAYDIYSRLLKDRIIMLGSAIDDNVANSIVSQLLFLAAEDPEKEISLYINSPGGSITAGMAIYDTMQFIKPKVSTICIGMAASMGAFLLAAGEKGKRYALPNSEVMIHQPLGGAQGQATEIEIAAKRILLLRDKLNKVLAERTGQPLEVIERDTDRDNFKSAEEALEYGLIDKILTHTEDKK
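Purified B. subtilis ClpP, 10 microg/mL final in Tris/HCl pH8 with KCl, BSA, glycerol and Tween-20, cleaved an Abz/nitrotyrosine-quenched decapeptide. Fluorescence (ex 320, em 430) was read at 0 and 20 min at room temperature. Delta was normalized to 5.8 microM ADEP and DMSO/no-enzyme controls.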
* = called active by the depositor; i = inactive; u = inconclusive; x = not tested or not shown; [ ] = another dose, or the depositor's remark. Unless noted, calls come from the whole dose curve; as a rule, active = well fitted inhibition curve with a large enough effect; inconclusive = small, poorly fitted or top-dose-only effect; inactive = flat fitted curve, though single readings scatter.

SMILES | DT40 TDP1 no CPT | D3 antag | DRD3 agonist | DT40 TDP1 CPT | IL-1B inflam inh | ClpP mod
CCOC(=O)c1oc2ccccc2c1CN1CCN(C(=O)c2ccccc2)CC1 | u | 20 | 4 | u | u | 1%
COc1ccc(NC(=O)Cn2c(SCc3cccc(Cl)c3)nc3ccncc32)c(OC)c1OC | u | x | -18 | 21µM* | x | -8%
Cc1cccc(NC(=S)Nc2cccc3ccccc23)c1 | -10% | -3 | -13 | u | 20 | 3%
C[C@H](C[C@H](N)C(=O)O)C(=O)O | -4% | x | x | 1% | x | x
CCS(=O)(=O)N1CCN(C(=O)c2ccco2)CC1 | 0% | 18 | 0 | 2% | 15 | 0%
CCOC(=O)C(=Cc1ccc(-n2ccnc2)cc1)C(=O)OCC | 21µM* | -56* | -2 | 23µM* | -93* | x
CC(=O)N1C[C@H]2CON(C)[C@H]2C[C@H]1c1ccccc1Br | 0% | 19 | 12 | -1% | 3 | 1%
CCOc1ccccc1NC(=O)CSc1ccc(-c2sc(C)nc2C)nn1 | 16µM* | 44 | 13 | 21µM* | i | 2%
O=C(NC1CCc2ccccc21)c1cc(COc2cncc(Cl)c2)on1 (stereo not given) | u | -10 | 1 | 9.2µM* | -62* | 0%
O=C(CCC(=O)N1CCN(c2ccc(Cl)c(Cl)c2)CC1)c1ccccc1 | 18µM* | 16 | 7 | 21µM* | -9 | 2%
COc1ccc(C=O)cc1CSc1ncccc1C(=O)O | -11% | 7 | 2 | 24% | 9 | -1%
CCOc1ccc(OC(=O)c2cccc(S(=O)(=O)N3CCN(C)CC3)c2)cc1 | 3% | -9 | 1 | 0% | -10 | 32µM*
COc1ccc(Cl)cc1NC(=O)CN(C)C1CCCCC1 | u | -20 | 0 | u | -11 | -1%
CC1(C(=O)NCc2cccc(C(F)(F)F)c2)CCN1Cc1cc2ccccc2o1 (stereo not given) | 18µM* | 2 | -4 | 26µM* | u | 0%
N#C/C(=C/C=C/c1ccccc1)C(=O)Nc1ccccc1 | u | -16 | -25 | -25% | -28 | -2%
COc1ccc(CC(=O)NNC(=O)CSc2nc(C)c(C)c(=O)[nH]2)cc1 | -6% | -15 | -5 | 8% | 18 | x
COc1ccc(-c2ccc(-c3cc(=O)oc4cc(OC)c(OC)c(OC)c34)cc2)cc1F | 23µM* | -15 | -1 | 18µM* | -18 | 0%
Cc1noc(C)c1S(=O)(=O)N1CCCC(C(=O)NCCC2=CCCCC2)C1 (stereo not given) | 16µM* | 18 | -2 | u | 14 | 0%
CC(=O)C(C(c1ccccc1)c1c[nH]c2ccccc12)[N+](=O)[O-] (stereo not given) | 5.8µM* | 12 | -11 | 6.5µM* | 28 | -1%
COc1cc(N=Nc2cccc(S(N)(=O)=O)c2)c2ccccc2c1N | 18µM* | u | -15 | u | u | x
CCOCCCNC(=O)c1ccc2c(c1)N(Cc1ccccc1)C(=O)CS2=O (stereo not given) | 4% | -14 | 4 | 2% | 9 | 2%
Cc1ccc(OCc2nnc(SCC(=O)C(C)(C)C)n2Cc2ccco2)cc1 | 16µM* | -7 | -6 | u | -10 | -5%
CCOc1ccc(C(=O)Nc2ccc3c(c2)OCCO3)cc1 | -23% | -3 | 3 | 0% | -16 | x
O=C(CSc1nc2ccccc2c(=O)[nH]1)Nc1ccc(N2CCOCC2)cc1 | -32% | 5 | -6 | 16µM* | 7 | 2%
CCOc1ccccc1NC(=O)C1CCCN(S(=O)(=O)c2ccc(OC)c(C)c2)C1 (stereo not given) | 16µM* | 9 | 4 | u | -2 | 1%
SMILES | DT40 TDP1 no CPT | D3 antag | DRD3 agonist | DT40 TDP1 CPT | IL-1B inflam inh | ClpP mod
FC(F)(F)c1cnc(NNC(=S)Nc2ccccc2Cl)c(Cl)c1 | 18µM* | -75* | -17 | u | -52* | -3%
CC(=O)Cc1cc2cc([N+](=O)[O-])ccc2oc1=O | -6% | -10 | -2 | 8% | 6 | 1%
CC(=O)Nc1cccc(-n2nnc(SCC(=O)c3ccccc3)n2)c1 | u | -3 | -1 | -13% | 0 | -4%
Cc1ccc2ccc(C(Nc3ccccc3)c3ccc(F)cc3)c(O)c2n1 (stereo not given) | 5.8µM* | u | -24 | 9.2µM* | 71 | -1%
CCc1ccc(S(=O)(=O)c2nnn3c2nc(N2CCC(C(N)=O)CC2)c2cc(Cl)ccc23)cc1 | 23µM* | x | 6 | u | x | -26%
COc1ccc(C(=O)C(C)Oc2cccc(NC(=O)c3cccc([N+](=O)[O-])c3)c2)cc1 (stereo not given) | 21µM* | -21 | 2 | u | -18 | -12%
CCOC(=O)c1c(-c2ccc(OC)cc2)csc1NC(=O)CNCc1ccco1 | u | 45 | 5 | u | -13 | -17%
COc1cc(C(=O)NC(c2ccccc2Cl)c2cc(Cl)c3cccnc3c2O)cc(OC)c1OC (stereo not given) | 21µM* | x | 10 | 13µM* | x | 1%
COC(F)(F)C(Cl)Cl | -4% | x | 3 | 1% | x | x
O=C(NNC(=O)c1cc(-c2ccncc2)nc2ccccc12)c1ccccc1O | u | 3 | 21 | u | 73 | x
Cc1cc(C)cc(NC(=O)CSc2ccc(-c3ccccn3)nn2)c1 | u | 4 | 6 | 16µM* | 61 | 2%
COc1ccc(CCNC(=O)c2cc(S(=O)(=O)N3CCCCC3)ccc2Cl)cc1 | 16µM* | -8 | -9 | 26µM* | -2 | x
COc1cc2c(NC3CCN(C)CC3)nc(N3CCCN(C)CC3)nc2cc1OCCCN1CCCC1 | u | x | x | u | x | 4%

Assay outcomes deposited in PubChem BioAssay by National Center for Advancing Translational Sciences (NCATS).
